High-throughput results (PubChem BioAssay)
An excerpt weighted towards active compounds, which were near 10% of everything screened.
GPT2 inh = inhibitors of human GPT2 alanine aminotransferase | Potency, µM (top dose mostly 57.7 µM), without a hit: at the highest dose activity change, negative = inhibition, most hits filed as inhibitors | 0.25% of 100,000 active | Recombinant GPT2, coupled pyruvate oxidase/HRP Amplex Red fluorescence | AID 1671188 | Q8TD30; note: % is set by controls: 0 for no effect and ±100 for the full control effect; nearly all actives have a fitted effect of over 60% in size
Target sequence (Q8TD30 whole entry, looked up): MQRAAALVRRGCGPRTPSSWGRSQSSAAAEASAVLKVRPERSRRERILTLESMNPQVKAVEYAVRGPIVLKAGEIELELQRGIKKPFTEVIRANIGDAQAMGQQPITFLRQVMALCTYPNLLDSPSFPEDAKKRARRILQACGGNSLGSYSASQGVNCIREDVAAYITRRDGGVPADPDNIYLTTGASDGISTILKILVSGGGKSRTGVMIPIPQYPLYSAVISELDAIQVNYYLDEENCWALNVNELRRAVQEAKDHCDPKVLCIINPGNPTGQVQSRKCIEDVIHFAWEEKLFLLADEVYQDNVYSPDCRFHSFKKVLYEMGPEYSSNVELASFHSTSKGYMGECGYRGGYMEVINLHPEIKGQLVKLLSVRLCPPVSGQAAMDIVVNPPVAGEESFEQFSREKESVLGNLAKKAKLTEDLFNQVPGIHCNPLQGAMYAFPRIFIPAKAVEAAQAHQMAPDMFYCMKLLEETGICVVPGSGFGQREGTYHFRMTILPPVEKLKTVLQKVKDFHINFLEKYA
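Fluorescence read-out: pyruvate from GPT2 turnover coupled to pyruvate oxidase, HRP and Amplex Red (0.2mM ThPP, 0.2U/mL PO and HRP, 50uM Amplex final). Substrates 250uM a-KG, 2mM L-alanine; enzyme 10ng/uL; 30 min RT.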
3T3 cytotox = kills NIH 3T3 cells. Potency, µM (series often up to 96.7 µM), for inactives: at the highest dose activity change, negative = cytotoxicity, actives largely listed as inhibitors. NIH 3T3 viability, CellTiter-Glo ATP luminescence, 48-72 h. AID 1345082. 4.3% of 94,000 active; note: % is set by controls: 0 for no effect and ±100 for the full control effect; nearly all actives have a fitted effect of over 55% in size
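Cells were seeded at 400 per well, treated with pin-transferred compound, and kept 48 or 72 hr at 37 °C before CellTiter-Glo addition and luminescence imaging of cellular ATP.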
HEK cytotox = kills HEK 293 cells. HEK 293 viability, ATP luminescence (CellTiter-Glo), 48-72 h. 6.6% of 94,000 active. Potency, µM (titrated, usually from 115 µM), inactives show at the top dose activity change, negative = cytotoxicity, usual class: inhibitors; note: % is set by controls: 0 for no effect and ±100 for the full control effect; nearly all actives have a fitted effect of over 60% in size
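qHTS cytotoxicity; HEK 293, 250 cells/well; compound pinned; 48 or 72 hr, 37 degree Celsius, 5% CO2, 95% humidity; CellTiter-Glo, 10 min RT; luminescence (ATP).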
NPR1 antag = human Npr1 receptor antagonism; HEK293 hNpr1 GloSensor cGMP, ANP-stimulated luminescence; 1.6% of 76,000 active; Potency, µM (doses to about 46.3 µM), for inactives: at the highest dose activity change, negative = inhibition, most hits filed as inhibitors; calls by dose curve; note: % is set by controls: 0 for no effect and ±100 for the full control effect; nearly all actives have a fitted effect of over 60% in size
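HEK293 cells stably expressing human Npr1 and cGMP GloSensor pGS-40F, loaded 2 h with 2% GloSensor reagent, given compound 30 min at room temperature. Luminescence read before and 20 min after 0.1 nM hNppA.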
FLuc inh-1 = Photinus pyralis luciferase inhibition; Potency, µM (doses to about 115 µM), hits mostly inhibitors; P08659; 2.5% of 76,000 active; purified P. pyralis luciferase, luminescence, biochemical; AID 1347043; note: % is set by controls: 0 for no effect and ±100 for the full control effect; nearly all actives have a fitted effect of over 65% in size
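Luminescence read by CCD imaging after purified firefly luciferase (10nM final) was added to substrate buffer holding 10uM D-luciferin and 10uM ATP, pH 7.5, pre-dosed with compound.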
FLuc SDR no ATP = binders stabilizing firefly luciferase, without ATP; Potency, µM (doses to about 32.7 µM), without a hit: top-dose activation (signal gain), actives largely listed as activators; 7.8% of 1,300 active; Purified FLuc-C-HiBiT, Nano-Glo HiBiT luminescence, no ATP; shares compounds with FLuc inh-1; note: nearly all actives have a fitted effect of over 55% in size
FLuc SDR ATP = stabilizes firefly luciferase with ATP present; shares compounds with FLuc inh-1; purified FLuc-C-HiBiT + ATP, HiBiT complementation luminescence; Potency, µM (highest dose often 32.7 µM), without a hit: at the highest dose activation (gain of signal), hits mostly activators; 8.7% of 1,300 active;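 note: signal reports ligand binding via conformational change of the enzyme rather than luciferase catalysis; % of control where 0% means no effect; nearly all actives have a fitted effect of over 55% in size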
FLuc inh-2 = firefly luciferase enzyme inhibition | shares compounds with FLuc inh-1 | purified FLuc-C-HiBiT enzyme, luciferin luminescence | Potency, µM (doses to about 32.7 µM), inactives show top-dose activity change, negative = inhibition, hits mostly inhibitors | 42% of 1,300 active; note: % is set by controls: 0 for no effect and ±100 for the full control effect; nearly all actives have a fitted effect of over 70% in size
Active calls of the source: *; i = inactive; ? = inconclusive; · = no result given; [ ] = remark or other dose. Unless noted, calls come from the whole dose curve; as a rule, active = well fitted curve in the direction sought with a large enough effect; inconclusive = small, poorly fitted or top-dose-only effect, or another doubt; inactive = no such curve, though single readings can be large; an effect the other way counts as inactive or inconclusive. Potency is the fitted concentration of half-maximal effect.

SMILES | GPT2 inh | 3T3 cytotox | HEK cytotox | NPR1 antag | FLuc inh-1 | FLuc SDR no ATP | FLuc SDR ATP | FLuc inh-2
Cc1ccc(CN2C(=O)OC(c3cccc(NC(=O)c4ccc(C)cc4)c3)C2C(=O)NCC(C)C)cc1 (centres undefined) | 4% | -24% | ? | ? | 7.1µM* | 13% | 11µM* | ?
Cc1ccc(/C=C/c2nc3ccccc3[nH]2)cc1 | · | · | · | · | · | 0.39µM* | 0.56µM* | 0.044µM*
COC1C(=O)N(C2CCN(Cc3scnc3C)CC2)C12CCOCC2 (centres undefined) | -21% | i | i | 0% | i | · | · | ·
CCn1cc(-c2ccc(Cl)cc2)cc1C(=O)O | -3% | -21% | -9% | 1% | ? | 13% | 11% | -10%
COc1cccc(-c2cc3c(=O)n(CCNC(=O)c4ccccc4Cl)ccn3n2)c1 | i | -24% | ? | -19% | 13µM* | 19% | 13% | ?
O=C(CCc1ccccc1)N1CC(Oc2ccc(-c3nc(-c4ccccc4)no3)cc2)C1 | -3% | -18% | ? | ? | ? | · | · | ·
COCCOc1cc(=O)n2c(c1C(=O)NC1CCCCC1)CCOCC2 | -15% | -15% | -23% | 1% | i | · | · | ·
CC(=O)N1CCCC(c2[nH]ccc2C(=O)NCc2ccc3c(c2)OCO3)C1 (centres undefined) | i | i | i | 10% | i | · | · | ·
O=C(Nc1ccccc1-c1nc2ccccc2s1)c1cc(Cl)cc(Cl)c1 | · | · | · | · | · | 10% | 9% | 2%
CCCOc1ccccc1C(=O)Nc1ccc(-c2nc3ccc(C)cc3s2)cc1 | · | · | · | · | · | ? | ? | 6.2µM*
COc1ccccc1CN1CCCC(c2nn(-c3ccc(Cl)cc3)c(=O)[nH]2)C1 (centres undefined) | i | ? | ? | 21% | i | · | · | ·
COc1ccc(-c2nc3ccccc3s2)cc1NC(C)=O | · | · | · | · | · | 15% | 15% | ?
CC(C)(CNC(=O)c1cccc(-c2noc(C(F)(F)F)n2)c1)c1coc(-c2ccccc2)n1 | i | · | · | · | · | · | · | ·
Cc1ccc(Cc2cn3cc(-c4ccccc4)nc3s2)cc1 | · | · | · | · | · | ? | ? | 0.44µM*
CN1CC2(CCCN(C3CCN(C(=O)c4cnccn4)CC3)C2)OC1=O (centres undefined) | ? | -2% | 3% | 8% | i | · | · | ·
COc1ccc(NC(=O)c2cc3ccccc3o2)c(OC)c1 | · | · | · | · | · | 19% | 14% | ?
COc1cccc(Nc2cc3c(cn2)CN(C(C)=O)CCN3)c1 | 3%[88.5 µM] | ? | ? | -30%[70.6 µM] | 1.8µM* | ? | ? | 9µM*
O=C(O)c1cccc(-c2noc(-c3ccc(F)cc3)n2)c1 | · | · | · | · | · | 5µM* | 0.0056µM* | 0.0044µM*
CCCC(=O)NC1CCN(c2cnn(CC)c(=O)c2)CC1 | 3% | 3% | -5% | 1% | i | · | · | ·
CC1CCCN(c2ncnc3c2cnn3-c2cccc(Cl)c2)C1 (centres undefined) | · | · | · | · | · | 11µM* | ? | 0.79µM*
O=C(NC1CC1)C1CCN(Cc2ccccc2-c2ccccc2F)CC1 | 2% | -31% | -20% | · | · | · | · | ·
Cc1cc(C)n(CC(=O)N2CC(F)(F)C[C@H]2c2nc(C)no2)n1 | -7% | i | 3% | -1% | i | · | · | ·
Cc1ccc(C(=O)N2CCN(C(=O)c3nnn4c3COC(c3ccc(Cl)cc3)C4)CC2)cc1F (centres undefined) | -21% | -12% | -16% | -1% | i | · | · | ·
CC(C)CC(=O)C(=O)N1CCN(Cc2cccnc2)[C@@H]2CS(=O)(=O)C[C@@H]21 | -15% | -6% | i | 0% | i | · | · | ·
COc1cccc(-c2ccc(-c3nc(C4CCOC4)no3)o2)c1 (centres undefined) | -9% | ? | ? | -20% | 4.5µM* | 21% | 15% | ?
SMILES | GPT2 inh | 3T3 cytotox | HEK cytotox | NPR1 antag | FLuc inh-1 | FLuc SDR no ATP | FLuc SDR ATP | FLuc inh-2
Cc1cccc(CNC(=O)C2(C)CCCCC(=O)N2)c1 (centres undefined) | i | i | 10% | 6% | i | · | · | ·
Cc1ccc2[nH]c(=O)c(C3=NN(C(=O)CCC(=O)O)C(c4ccc(Br)cc4)C3)c(-c3ccccc3)c2c1 (centres undefined) | 4% | · | · | · | · | · | · | ·
COc1ccc(OCc2cc(C(=O)N(C)CC(O)CO)n[nH]2)c(Cl)c1 (centres undefined) | -3%[11.5 µM] | -14% | 1% | 9% | i | · | · | ·
Cn1ccc(Nc2ccc3nnc(-c4ccccn4)n3n2)n1 | i | ? | -28%[172 µM] | 8%[70.6 µM] | i | · | · | ·
O=C(CCc1ccsc1)N1CCC2(CC1)OCCCC2O (centres undefined) | -13% | -8% | -9% | 0% | i | · | · | ·
Cc1ccccc1-c1noc(-c2ccc(N3CCCC3)c([N+](=O)[O-])c2)n1 | · | · | · | · | · | 22% | ? | ?
Cn1c(C(=O)Nc2ccc3c(c2)OCO3)cc2c1CCN(Cc1cccc(F)c1)C2 | ? | ? | ? | -1% | 10µM* | 13% | 12% | -19%
COc1ccc(NC(=O)/C(C#N)=C/c2ccc(C)o2)cc1 | · | · | · | · | · | 22% | 17% | ?
COc1cccc(C(=O)Nc2ccc3nc(SCC(=O)N4CCOCC4)sc3c2)c1 | · | · | · | · | · | ? | 21% | 9.9µM*
CN(C)C(=O)c1cccc2c1CCN2C(=O)Nc1ccc(F)cc1 | 1% | -19% | -5% | -1% | 13µM* | 15% | 6.2µM* | 3.9µM*
CC(=O)N1CC(N2C(=O)c3c(c(C)nn3-c3ccccc3)C2C(C)C)C1 (centres undefined) | · | -25% | -7% | · | · | · | · | ·
Clc1ccccc1Cc1cn2cc(-c3ccccc3)nc2s1 | · | · | · | · | · | ? | ? | 0.44µM*
